Measurements as given in PubChem BioAssay.
A number with no mark means an inactive call. Active and inactive are the calls of the source.

Experiment: plasmodial surface anion channel blockers, osmotic lysis – cell-based, P. falciparum Indochina, OD700, 2 h, primary screen (AID 1155);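 also: lysis reports solute entry through the parasite surface anion channel PSAC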
Conditions: P. falciparum Indochina infected erythrocytes, higher = more signal, called active from +8 up or from −8 down

SMILES	z-score
COC(=O)C=C(CC(O)c1cccc(Cl)c1)OC (stereo not given)	2.27
COC(=O)[C@@]1(Cc2ccccc2)[C@H]2c3cc(C(=O)N4CCCC4)n(CC4CC4)c3C[C@H]2CN1C(=O)c1ccccc1	0.194
COCCOC(=O)N1C(=O)[C@@]2(c3cc(C#CCCO)ccc31)[C@H](c1ccc(OCCO)cc1)N1[C@H](c3ccccc3)[C@H](c3ccccc3)OC(=O)[C@H]1[C@@H]2C(=O)N1CCN(c2ncccn2)CC1	1.58
COC(=O)[C@@]1(Cc2ccc(F)cc2)[C@H]2c3cc(C(=O)N(C)C)n(Cc4ccc(S(C)(=O)=O)cc4)c3C[C@H]2CN1C(=O)c1ccccc1	0.495
CCC(CC)C(O)C1C=CC2C(=O)N(C)C(=O)C2N1Nc1ccccc1 (stereo not given)	1.09
C=CCNC(=O)[C@@H]1[C@H]2C(=O)O[C@H](c3ccccc3)[C@H](c3ccccc3)N2[C@H](c2ccc(OCCO)cc2)[C@@]12C(=O)Nc1ccc(C#CCCO)cc12	2.11
O=C(NCc1ccc(F)cc1)[C@H]1C[C@H]2C(=O)N[C@@H](Cc3ccccc3)C(=O)N2[C@H]1c1ccc(O)cc1	0.591
COC(=O)[C@@]1(Cc2ccc(F)cc2)[C@H]2c3cc(C(=O)N4CCCC4)n(Cc4cc(C)n(C)n4)c3C[C@H]2CN1C(=O)c1ccccc1	0.0953
C=CC[C@]1(C(=O)N2CCCCC2)N=C(c2ccc(OCCCO)cc2)O[C@H]1c1ccccc1	3.99
CN1C(=O)C2C=CC(C(O)C3CCCCC3)N(Nc3ccc([N+](=O)[O-])cc3[N+](=O)[O-])C2C1=O (stereo not given)	0.519
C=C(C)C1C(=C)CN([C@H](CO)c2ccccc2)C1=O (stereo not given in full)	0.497
N#Cc1ccc(NN2C(C(O)c3c(F)cccc3Cl)C=CC3C(=O)N(c4ccccc4)C(=O)C32)cc1 (stereo not given)	5.46
[N-]=[N+]=Nc1ccccc1[C@H]1OC(c2ccc(OCCCO)cc2)=N[C@@]1(Cc1ccccc1)C(=O)O	27.2 (active)
O=C1NCC(=O)N2[C@@H]1C[C@@H](C(=O)O)[C@H]2c1cccc(OCCO)c1	1.34
COc1ccc(CCN2C(=O)[C@@]3(Cc4ccccc42)c2ccccc2C(=O)N(Cc2ccccc2C(F)(F)F)[C@H]3c2ccc(CO)cc2)cc1	-1.13
CN(C)C(=O)[C@]1(Cc2ccccc2CN=[N+]=[N-])N=C(c2ccc(OCCCO)cc2)O[C@@H]1c1ccccc1CN=[N+]=[N-]	13.4 (active)
CC(C)C[C@@H]1NC(=O)[C@H]2C[C@@H](C(=O)NCCCCCCN)[C@@H](c3ccc(O)cc3)N2C1=O	0.0643
C=C(CCCC)/C(=C/C[C@@H](OC(C)=O)c1ccccc1OCCO)c1cnc2ccccc2c1	4.29

SMILES	z-score
COC(=O)[C@@]1(Cc2ccccc2)[C@H]2c3cc(C(=O)N4CCCC4)n(Cc4cccc5ccccc45)c3C[C@H]2CN1C(=O)c1ccccc1	1.43
[N-]=[N+]=NCc1ccccc1[C@@H]1OC(c2ccc(OCCCO)cc2)=N[C@]1(CCS(=O)(=O)c1ccccc1)C(=O)NCc1ccccc1	2.27
O=C1C[C@]2(c3ccc([N+](=O)[O-])cc3)C(=O)N(CCN3CCOCC3)c3cc(CO)ccc3[C@H]2N1C1CCCCC1	-0.837
O=C1O[C@@H](c2ccccc2)[C@@H](c2ccccc2)N2[C@@H](c3ccc(OCCO)cc3)[C@]3(C(=O)Nc4ccccc43)[C@@H](C(=O)NC[C@H](O)c3ccccc3)[C@H]12	1.85
Cc1ccc(C(C)CC(O)C2C=CC3C(=O)N(c4ccccc4)C(=O)C3N2Nc2ccc([N+](=O)[O-])cc2)o1 (stereo not given)	2.22
CC(C)C[C@@H]1NC(=O)[C@@H]2C[C@H](C(=O)NCCCCCN)[C@H](c3cccc(OCCO)c3)N2C1=O	-0.74
C=C(CCCC)C(=O)CC[C@@H](OC(=O)c1cccnc1)c1ccc(CO)o1	0.449
COc1ccc(C(O)C2C=CC3C(=O)N(c4ccccc4)C(=O)C3N2Nc2ccc(C(C)C)cc2)cc1OCc1ccccc1 (stereo not given)	1.62
CC(C)[C@@H](CO)NC(=O)[C@H]1[C@@H](c2ccccc2)N(c2ccccc2)O[C@@H]1C	-0.0799
O=C1c2ccccc2[C@](Cc2ccccc2I)(C(=O)NC2CC2)[C@H](c2ccc(CO)cc2)N1C1CCCCC1	5.2
CC1CC/C=C\[C@H]2OC34C=CCN(Cn5nnc6ccccc65)C(=O)[C@H]3N(C(CO)C(C)C)C(=O)[C@@H]4C2C(=O)O1 (stereo not given in full)	0.0805
C=CCOC(=O)[C@H]1[C@@H]2C(=O)O[C@@H](c3ccccc3)[C@@H](c3ccccc3)N2[C@@H](c2ccc(OCCOC(=O)[C@H]3C[C@H]4C(=O)N[C@@H](CC(C)C)C(=O)N4[C@H]3c3ccc(O)cc3)cc2)[C@]12C(=O)Nc1ccc(I)cc12	0.739
COCCOC(=O)N1C(=O)[C@@]2(c3cc(C#CC4=CCCCC4)ccc31)[C@H](c1ccc(O)cc1)N1[C@H](c3ccccc3)[C@H](c3ccccc3)OC(=O)[C@H]1[C@@H]2C(N)=O	-0.403
CN(C)CCCNC(=O)[C@@]1(c2ccc([N+](=O)[O-])cc2)CC(=O)N(C2CCCCC2)[C@@H]1c1ccc(CO)cc1I	1.44
COCCOC(=O)N1C(=O)[C@@]2(c3cc(C#CCCO)ccc31)[C@H](C(=O)N1CCc3cc(OC)c(OC)cc3C1)[C@H]1C(=O)O[C@H](c3ccccc3)[C@H](c3ccccc3)N1[C@@H]2c1ccc(O)cc1	0.349
CCCC[C@@H]1C[C@H]1[C@@H](NC(=O)c1ccco1)c1ccc(C(=O)OC)cc1	0.501
CCCCCN1CC=CC23O[C@@H]4/C=C\CCCOC(=O)C4[C@H]2C(=O)N(CCCO)[C@@H]3C1=O (stereo not given in full)	0.212
